# Data as given in article PMC8769072, “Proteome‐scale mapping of binding sites in the unstructured regions of the human proteome” (Molecular Systems Biology, 2022).
# B1: GTPBP1, O00178 (peptide)
# chain: SEQYDSLLRQMWERMD
# B2: GDPD4, Q6W3E5 (peptide)
# chain: VVEGPWTLAALYPALP
# B3: FOXP1, Q9H334 (peptide)
# chain: TELQQLWKEVTSAHTA
# B4: TBP, P20226 (peptide)
# chain: MDQNNSLPPYAQGLAS
# B5: TPCN1, Q9ULQ1 (peptide)
# chain: EWYEEHAREQEQQRQL
# B6: CAMTA1, Q9Y6Y1 (peptide)
# chain: SWLASYLADADALPSA
# B7: ESS2, Q96DF8 (peptide)
# chain: GKMSREPPPPYVTPAT
# B8: SLC12A7, Q9Y666 (peptide)
# chain: MPTNFTVVPVEAHADG
# B9: UBE2L6, O14933 (peptide)
# chain: KPPPYLRNLSSDDANV
# B10: DHX34, Q14147 (peptide)
# chain: GLYPQLAVPDAFNSSR
# B11: TTC31, Q49AM3 (peptide)
# chain: QLWHHDYLLGHLDDEG
# B12: IRS1, P35568 (peptide)
# chain: EDVKRHSSASFENVWL
# B13: SLC12A1, Q13621 (peptide)
# chain: DSVPSNTNRFQVSVIN
# B14: GRSF1, Q12849 (peptide)
# chain: YLEDLPPPPEYELAPS
# B15: MCC, P23508 (peptide)
# chain: LGRDLYPNLAEERSRW
# B16: BAIAP2L1, Q9UHR4 (peptide)
# chain: SVVIPPPDYLEALSMG
# B17: LMTK3, Q96Q04 (peptide)
# chain: FSRFSVSPALETPGPP
# B18: MIER2, Q8N344 (peptide)
# chain: DMPFDELLALYGYEAS
# B19: LENG8, Q96PV6 (peptide)
# chain: DWSSQYSMVAGAGREN
# B20: SH3YL1, Q96HL8 (peptide)
# chain: YKLYPGLSSYHERVGN
# B21: PI4K2A, Q9BTU6 (peptide)
# chain: RAQPPDYTFPSGSGAH
# B22: SMAD6, O43541 (peptide)
# chain: LAGPESPPPPYSRLSP
# B23: DAZAP2, Q15038 (peptide)
# chain: HLPQAPPYTDAPPAYS
# B24: SLC12A2, P55011 (peptide)
# chain: SEEAKGRFRVNFVDPA
# B25: TTN, Q8WZ42 (peptide)
# chain: SWNPPEYDGGAQISNY
# B26: TONSL, Q96HA7 (peptide)
# chain: HGRYAEALEQHWQELQ
# B27: NUP62, P37198 (peptide)
# chain: WSLELEDQERHFLQQA
# B28: LRRN1, Q6UXK5 (peptide)
# chain: LYPPLINLWEGDSEKD
# B29: FSD1, Q9BTV5 (peptide)
# chain: DDLSVEWDAMGGKVQD
# B30: SOWAHC, Q53LP3 (peptide)
# chain: SSGGGSVTLDPLEHAW
# B31: CPEB2, Q7Z5Q1 (peptide)
# chain: DSLQDSWATAAGTSRI
# B32: BCORL1, Q5H9F3 (peptide)
# chain: VHDAVVNDNLETIWLL
# B33: GADD45GIP1, Q8TAE8 (peptide)
# chain: WYPSLATMQESLRVKQ
# B34: STAM, Q92783 (peptide)
# chain: LYPSTSSLLTNHQHEG
# B35: WNK1, Q9H4A3 (peptide)
# chain: TKVGRFQVTTTANKVG
# B36: AATK, Q6ZMQ8 (peptide)
# chain: SPAPTSRFSITHVSDS
# B37: UVSSA, Q2YD98 (peptide)
# chain: YPSLTNLKAQADTARA
# B38: TNKS1BP1, Q9C0C2 (peptide)
# chain: AWIRDYSSGGSSRTLD
# B39: STPG4, Q8N801 (peptide)
# chain: NNPVLNDLPQYMPPDF
# B40: TMEM61, Q8N0U2 (peptide)
# chain: KVVDIPTYEEAVSFPV
# B41: ATN1, P54259 (peptide)
# chain: VSNQPPKYTQPSLPSQ
# B42: WNK4, Q96J92 (peptide)
# chain: SEEGKPQLVGRFQVTS
# B43: CBFA2T3, O75081 (peptide)
# chain: HKLTEREWAEEWKHLN
# B44: RHBDD1, Q8TEB9 (peptide)
# chain: RNSPPPYGFHLSPEEM
# B45: CEACAM5, P06731 (peptide)
# chain: FRVYPELPKPSISSNN
# B46: SLC6A11, P48066 (peptide)
# chain: FYLYPDLSRLSDPQVW
# B47: TSHZ1, Q6ZSZ6 (peptide)
# chain: YPQDSLAQIKAVYANL
# B48: HSF2, Q03933 (peptide)
# chain: SENESLWKEVSELRAK
# B49: AATK, Q6ZMQ8 (peptide)
# chain: TPTPAPFSRFTVSPAP
# B50: JCAD, Q9P266 (peptide)
# chain: LALSDPGLEPPVYVPP
# B51: TNRC18, O15417 (peptide)
# chain: LEDVSKPPAYAYPATP
# B52: PIK3R6, Q5UE93 (peptide)
# chain: RFEVAPAPEPASGAQK
# B53: TP73, O15350 (peptide)
# chain: STATSPDGGTTFEHLW
# B54: NFKBIL1, Q9UBC1 (peptide)
# chain: ELEDEWQEVMGRFEGD
# B55: C11orf53, Q8IXP5 (peptide)
# chain: DLHHTPGYPTPPPYPF
# B56: FNBP4, Q8N3X1 (peptide)
# chain: EMGDWQEVWDENTGAY
# B57: BSN, Q9UPA5 (peptide)
# chain: RDPEPPEPPTYRAQGV
# B58: DNAH2, Q9P225 (peptide)
# chain: NWNEWKTGRFLILQTE
# B59: SLC12A3, P55017 (peptide)
# chain: DATLASGRFTISTLLS
# B60: WDFY4, Q6ZS81 (peptide)
# chain: TPLWEETMLKAWQHYL
# B61: MIR1-1HG, Q9H1L0 (peptide)
# chain: SPASWERLLAYGWSHA
# What was measured:
# [1] = target: PEX14 16-84, O75381
# PEX14 16-84, O75381, sequence (O75381 16-84): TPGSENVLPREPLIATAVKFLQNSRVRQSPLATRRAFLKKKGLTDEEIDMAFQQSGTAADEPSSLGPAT
# [2] = target: PDCD6IP 360-702, Q8WUM4
# PDCD6IP 360-702, Q8WUM4, sequence (Q8WUM4 360-702): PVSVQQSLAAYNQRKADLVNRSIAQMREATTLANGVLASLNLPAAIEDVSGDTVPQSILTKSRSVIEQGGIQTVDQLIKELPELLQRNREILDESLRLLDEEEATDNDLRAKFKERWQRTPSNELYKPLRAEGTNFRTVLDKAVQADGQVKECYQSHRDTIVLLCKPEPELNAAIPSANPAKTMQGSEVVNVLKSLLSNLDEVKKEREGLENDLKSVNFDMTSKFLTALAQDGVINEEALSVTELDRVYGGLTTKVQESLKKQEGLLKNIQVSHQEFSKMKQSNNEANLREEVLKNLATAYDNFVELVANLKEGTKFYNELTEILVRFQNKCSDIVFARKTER
# [3] = target: NEDD4 890-928, P46934
# NEDD4 890-928, P46934, sequence (P46934 890-928): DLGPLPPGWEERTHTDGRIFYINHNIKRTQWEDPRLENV
# [4] = target: YAP1 169-207, P46937
# YAP1 169-207, P46937, sequence (P46937 169-207): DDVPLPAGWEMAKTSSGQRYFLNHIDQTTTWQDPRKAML
# [5] = target: OXSR1 434-527, O95747
# OXSR1 434-527, O95747, sequence (O95747 434-527): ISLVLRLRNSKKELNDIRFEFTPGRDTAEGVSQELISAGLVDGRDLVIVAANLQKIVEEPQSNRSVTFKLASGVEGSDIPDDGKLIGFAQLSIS
binder,measurement,setting,value
B1,selected by phage display,[1],confidence 2 (active)
B2,selected by phage display,[2],confidence 3 (active)
B3,selected by phage display,[1],confidence 3 (active)
B4,selected by phage display,[3],confidence 2 (active)
B5,selected by phage display,[1],confidence 2 (active)
B6,selected by phage display,[1],confidence 3 (active)
B7,selected by phage display,[3],confidence 4 (active)
same,selected by phage display,[4],confidence 4 (active)
B8,selected by phage display,[5],confidence 2 (active)
B9,selected by phage display,[3],confidence 2 (active)
B10,selected by phage display,[2],confidence 2 (active)
B11,selected by phage display,[1],confidence 2 (active)
B12,selected by phage display,[1],confidence 3 (active)
B13,selected by phage display,[5],confidence 4 (active)
B14,selected by phage display,[3],confidence 2 (active)
B15,selected by phage display,[2],confidence 3 (active)
B16,selected by phage display,[3],confidence 4 (active)
same,selected by phage display,[4],confidence 3 (active)
B17,selected by phage display,[5],confidence 2 (active)
B18,selected by phage display,[2],confidence 2 (active)
B19,selected by phage display,[1],confidence 3 (active)
B20,selected by phage display,[2],confidence 3 (active)
B21,selected by phage display,[3],confidence 2 (active)
B22,selected by phage display,[3],confidence 3 (active)
B23,selected by phage display,[3],confidence 3 (active)
B24,selected by phage display,[5],confidence 2 (active)
B25,selected by phage display,[3],confidence 2 (active)
B26,selected by phage display,[1],confidence 4 (active)
B27,selected by phage display,[1],confidence 2 (active)
B28,selected by phage display,[2],confidence 4 (active)
B29,selected by phage display,[1],confidence 4 (active)
B30,selected by phage display,[1],confidence 3 (active)
B31,selected by phage display,[1],confidence 3 (active)
B32,selected by phage display,[1],confidence 3 (active)
B33,selected by phage display,[2],confidence 3 (active)
B34,selected by phage display,[2],confidence 3 (active)
B35,selected by phage display,[5],confidence 4 (active)
B36,selected by phage display,[5],confidence 2 (active)
B37,selected by phage display,[2],confidence 2 (active)
B38,selected by phage display,[1],confidence 2 (active)
B39,selected by phage display,[3],confidence 3 (active)
B40,selected by phage display,[3],confidence 2 (active)
B41,selected by phage display,[3],confidence 3 (active)
same,selected by phage display,[4],confidence 2 (active)
B42,selected by phage display,[5],confidence 4 (active)
B43,selected by phage display,[1],confidence 3 (active)
B44,selected by phage display,[3],confidence 2 (active)
B45,selected by phage display,[2],confidence 3 (active)
B46,selected by phage display,[2],confidence 3 (active)
B47,selected by phage display,[2],confidence 2 (active)
B48,selected by phage display,[1],confidence 3 (active)
B49,selected by phage display,[5],confidence 3 (active)
B50,selected by phage display,[3],confidence 3 (active)
B51,selected by phage display,[3],confidence 3 (active)
B52,selected by phage display,[5],confidence 3 (active)
B53,selected by phage display,[1],confidence 3 (active)
B54,selected by phage display,[1],confidence 4 (active)
B55,selected by phage display,[3],confidence 3 (active)
same,selected by phage display,[4],confidence 3 (active)
B56,selected by phage display,[1],confidence 3 (active)
B57,selected by phage display,[3],confidence 3 (active)
B58,selected by phage display,[5],confidence 3 (active)
B59,selected by phage display,[5],confidence 2 (active)
B60,selected by phage display,[1],confidence 2 (active)
B61,selected by phage display,[1],confidence 3 (active)
